Laboratory results: the supplement of paper PMC11732987, “Enantioselective OTUD7B fragment discovery through chemoproteomics screening and high-throughput optimisation” (Communications Chemistry, 2025)

How the values were obtained:
Assay in all cases: log2 ratio of Biotin-Ahx-Ub-VS probe labelling (fragment/DMSO); higher = less target engagement (more negative = stronger competition), active = hit call of the paper (q ≤ 0.05, log2 ratio ≤ -1)
Conditions in all cases: compound concentration: 200 uM; treatment time: 3 h
[1] = target: USP34 (UniProt Q70CQ2)
Sequence of USP34 (Q70CQ2 whole entry, the tested form may be a part): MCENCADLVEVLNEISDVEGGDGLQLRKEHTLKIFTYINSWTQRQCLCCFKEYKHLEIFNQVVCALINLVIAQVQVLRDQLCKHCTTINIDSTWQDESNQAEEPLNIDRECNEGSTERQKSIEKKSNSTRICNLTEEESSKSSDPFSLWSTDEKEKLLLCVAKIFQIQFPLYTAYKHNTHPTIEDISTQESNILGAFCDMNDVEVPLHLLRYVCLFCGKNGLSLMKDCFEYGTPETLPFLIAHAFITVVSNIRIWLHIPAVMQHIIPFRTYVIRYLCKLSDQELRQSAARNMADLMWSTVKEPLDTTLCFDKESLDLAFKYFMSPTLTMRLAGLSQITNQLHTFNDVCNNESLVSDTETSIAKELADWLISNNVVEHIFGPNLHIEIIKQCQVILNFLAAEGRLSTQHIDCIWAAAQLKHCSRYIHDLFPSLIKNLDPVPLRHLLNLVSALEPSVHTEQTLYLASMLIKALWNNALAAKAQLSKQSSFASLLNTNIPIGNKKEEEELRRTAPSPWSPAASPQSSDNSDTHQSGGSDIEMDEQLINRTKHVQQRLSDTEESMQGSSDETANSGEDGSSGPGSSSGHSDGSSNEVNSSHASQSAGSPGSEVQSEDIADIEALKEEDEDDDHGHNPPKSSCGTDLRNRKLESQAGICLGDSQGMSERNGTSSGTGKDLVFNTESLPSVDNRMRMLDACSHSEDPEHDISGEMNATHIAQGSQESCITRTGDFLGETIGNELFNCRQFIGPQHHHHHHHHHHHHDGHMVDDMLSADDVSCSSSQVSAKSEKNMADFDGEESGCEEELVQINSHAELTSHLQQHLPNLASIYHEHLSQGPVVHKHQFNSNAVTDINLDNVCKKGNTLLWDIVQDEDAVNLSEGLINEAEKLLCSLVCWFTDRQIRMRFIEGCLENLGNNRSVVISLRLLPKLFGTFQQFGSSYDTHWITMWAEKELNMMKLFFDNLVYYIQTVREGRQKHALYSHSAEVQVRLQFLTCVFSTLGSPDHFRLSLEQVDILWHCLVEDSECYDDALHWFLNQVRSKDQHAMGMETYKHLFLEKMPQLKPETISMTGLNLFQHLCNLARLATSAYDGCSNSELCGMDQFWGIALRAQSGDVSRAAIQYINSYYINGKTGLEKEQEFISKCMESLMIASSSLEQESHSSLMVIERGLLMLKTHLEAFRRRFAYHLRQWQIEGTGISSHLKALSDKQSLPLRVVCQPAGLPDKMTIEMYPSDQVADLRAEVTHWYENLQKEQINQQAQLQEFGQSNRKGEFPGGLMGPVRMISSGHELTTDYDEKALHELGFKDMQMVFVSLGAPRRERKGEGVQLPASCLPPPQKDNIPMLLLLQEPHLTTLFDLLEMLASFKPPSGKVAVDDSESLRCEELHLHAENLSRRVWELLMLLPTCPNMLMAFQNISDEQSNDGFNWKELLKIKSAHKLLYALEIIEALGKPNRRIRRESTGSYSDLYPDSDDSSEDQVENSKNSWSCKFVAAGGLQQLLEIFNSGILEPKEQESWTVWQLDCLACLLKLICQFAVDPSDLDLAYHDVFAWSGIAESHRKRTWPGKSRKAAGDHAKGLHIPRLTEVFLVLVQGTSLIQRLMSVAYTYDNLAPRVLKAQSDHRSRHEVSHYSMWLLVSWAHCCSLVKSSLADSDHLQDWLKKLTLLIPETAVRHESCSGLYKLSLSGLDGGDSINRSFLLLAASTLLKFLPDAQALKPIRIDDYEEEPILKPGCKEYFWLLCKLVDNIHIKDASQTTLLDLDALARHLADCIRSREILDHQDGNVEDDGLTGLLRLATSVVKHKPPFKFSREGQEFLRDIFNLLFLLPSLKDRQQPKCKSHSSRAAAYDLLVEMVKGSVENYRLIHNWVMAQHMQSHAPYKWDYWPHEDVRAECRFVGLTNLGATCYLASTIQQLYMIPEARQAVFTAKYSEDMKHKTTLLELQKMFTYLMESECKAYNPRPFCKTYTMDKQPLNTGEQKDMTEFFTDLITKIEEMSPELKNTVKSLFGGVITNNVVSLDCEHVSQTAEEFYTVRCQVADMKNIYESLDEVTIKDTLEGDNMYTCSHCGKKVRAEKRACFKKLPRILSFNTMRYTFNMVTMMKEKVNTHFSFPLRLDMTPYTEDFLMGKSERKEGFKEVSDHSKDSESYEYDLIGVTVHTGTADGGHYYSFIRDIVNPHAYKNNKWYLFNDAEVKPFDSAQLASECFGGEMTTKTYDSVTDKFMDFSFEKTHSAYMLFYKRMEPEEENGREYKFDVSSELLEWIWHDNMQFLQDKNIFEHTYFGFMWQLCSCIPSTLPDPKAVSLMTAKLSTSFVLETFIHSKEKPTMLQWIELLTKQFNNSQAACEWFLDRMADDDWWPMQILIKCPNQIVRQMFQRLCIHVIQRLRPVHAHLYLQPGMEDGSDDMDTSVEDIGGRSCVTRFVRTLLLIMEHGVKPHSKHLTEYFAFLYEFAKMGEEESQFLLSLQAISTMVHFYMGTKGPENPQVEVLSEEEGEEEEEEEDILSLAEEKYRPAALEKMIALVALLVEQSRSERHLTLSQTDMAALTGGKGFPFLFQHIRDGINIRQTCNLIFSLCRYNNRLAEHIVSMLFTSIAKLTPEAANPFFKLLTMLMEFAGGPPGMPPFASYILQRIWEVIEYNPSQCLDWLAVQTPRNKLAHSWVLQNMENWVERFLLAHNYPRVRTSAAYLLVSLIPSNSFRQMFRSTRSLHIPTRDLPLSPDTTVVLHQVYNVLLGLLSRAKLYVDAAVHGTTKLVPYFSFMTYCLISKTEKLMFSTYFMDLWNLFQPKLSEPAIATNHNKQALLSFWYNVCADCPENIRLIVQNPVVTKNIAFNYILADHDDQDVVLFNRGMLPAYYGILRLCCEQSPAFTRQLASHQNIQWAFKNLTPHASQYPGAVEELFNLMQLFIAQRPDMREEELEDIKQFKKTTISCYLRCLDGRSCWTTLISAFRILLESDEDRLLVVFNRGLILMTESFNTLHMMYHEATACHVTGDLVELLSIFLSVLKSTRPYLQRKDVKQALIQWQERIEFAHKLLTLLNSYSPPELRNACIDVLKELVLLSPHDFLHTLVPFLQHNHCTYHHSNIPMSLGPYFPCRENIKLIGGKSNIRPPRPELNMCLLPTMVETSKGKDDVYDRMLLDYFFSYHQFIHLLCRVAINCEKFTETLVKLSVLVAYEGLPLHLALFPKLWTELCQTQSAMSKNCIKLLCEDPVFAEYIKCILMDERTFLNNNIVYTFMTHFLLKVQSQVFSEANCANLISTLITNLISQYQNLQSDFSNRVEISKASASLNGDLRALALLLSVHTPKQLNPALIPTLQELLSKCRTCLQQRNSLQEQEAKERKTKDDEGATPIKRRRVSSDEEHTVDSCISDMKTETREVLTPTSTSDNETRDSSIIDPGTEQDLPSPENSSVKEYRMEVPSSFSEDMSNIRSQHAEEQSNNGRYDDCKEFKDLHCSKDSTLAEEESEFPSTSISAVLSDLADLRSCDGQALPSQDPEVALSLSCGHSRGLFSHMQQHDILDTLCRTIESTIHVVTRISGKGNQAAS
Outline: (§1)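 Fragment (200 µM) or vehicle was incubated for 3 h with triplicate HEK293T lysate samples of 495 µg, which were then treated with Biotin-Ahx-Ub-VS at 0.5 µM final for 1 h. Labelled DUBs were enriched on NeutrAvidin, digested with LysC and trypsin, and analysed by diaPASEF LC-MS/MS. Values are average log2 fragment/vehicle ratios from an unpaired t-test on global-median-normalised Spectronaut label-free quantities, using proteins with ≥2 unique peptides.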

[2] = target: T1, USP36 (UniProt Q9P275)
T1 sequence (whole entry): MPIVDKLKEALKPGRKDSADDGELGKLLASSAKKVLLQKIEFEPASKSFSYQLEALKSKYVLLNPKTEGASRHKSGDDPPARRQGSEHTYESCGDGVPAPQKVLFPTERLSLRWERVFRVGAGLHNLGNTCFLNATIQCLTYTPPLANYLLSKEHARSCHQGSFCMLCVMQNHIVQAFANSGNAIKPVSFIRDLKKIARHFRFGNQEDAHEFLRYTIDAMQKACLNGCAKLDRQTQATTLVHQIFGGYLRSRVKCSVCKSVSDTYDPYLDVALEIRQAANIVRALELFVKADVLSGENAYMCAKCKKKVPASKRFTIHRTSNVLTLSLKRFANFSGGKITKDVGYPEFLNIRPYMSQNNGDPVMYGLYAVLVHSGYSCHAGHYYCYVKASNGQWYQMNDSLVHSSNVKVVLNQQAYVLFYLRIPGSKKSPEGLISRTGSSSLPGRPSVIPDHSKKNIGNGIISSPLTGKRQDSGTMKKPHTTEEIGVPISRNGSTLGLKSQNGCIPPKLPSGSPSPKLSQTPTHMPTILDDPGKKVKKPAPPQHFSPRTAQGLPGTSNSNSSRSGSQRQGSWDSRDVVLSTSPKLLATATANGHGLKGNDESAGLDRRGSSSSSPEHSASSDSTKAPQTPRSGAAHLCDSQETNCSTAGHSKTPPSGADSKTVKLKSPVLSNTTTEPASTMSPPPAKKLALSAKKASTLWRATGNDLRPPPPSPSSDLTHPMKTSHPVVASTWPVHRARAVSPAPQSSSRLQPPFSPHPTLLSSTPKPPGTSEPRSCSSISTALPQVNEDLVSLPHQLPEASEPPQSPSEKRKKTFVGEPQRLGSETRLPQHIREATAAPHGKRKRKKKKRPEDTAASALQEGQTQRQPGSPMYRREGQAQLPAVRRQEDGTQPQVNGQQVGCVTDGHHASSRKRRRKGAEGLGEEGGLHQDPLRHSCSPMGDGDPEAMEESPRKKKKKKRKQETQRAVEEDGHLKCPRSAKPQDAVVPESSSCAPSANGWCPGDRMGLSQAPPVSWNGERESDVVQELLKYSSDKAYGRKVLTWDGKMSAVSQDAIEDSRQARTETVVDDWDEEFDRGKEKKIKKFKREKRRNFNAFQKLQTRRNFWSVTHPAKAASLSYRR
Outline: as §1

[3] = target: T2, USP38 (UniProt Q8NB14)
T2 sequence (whole entry): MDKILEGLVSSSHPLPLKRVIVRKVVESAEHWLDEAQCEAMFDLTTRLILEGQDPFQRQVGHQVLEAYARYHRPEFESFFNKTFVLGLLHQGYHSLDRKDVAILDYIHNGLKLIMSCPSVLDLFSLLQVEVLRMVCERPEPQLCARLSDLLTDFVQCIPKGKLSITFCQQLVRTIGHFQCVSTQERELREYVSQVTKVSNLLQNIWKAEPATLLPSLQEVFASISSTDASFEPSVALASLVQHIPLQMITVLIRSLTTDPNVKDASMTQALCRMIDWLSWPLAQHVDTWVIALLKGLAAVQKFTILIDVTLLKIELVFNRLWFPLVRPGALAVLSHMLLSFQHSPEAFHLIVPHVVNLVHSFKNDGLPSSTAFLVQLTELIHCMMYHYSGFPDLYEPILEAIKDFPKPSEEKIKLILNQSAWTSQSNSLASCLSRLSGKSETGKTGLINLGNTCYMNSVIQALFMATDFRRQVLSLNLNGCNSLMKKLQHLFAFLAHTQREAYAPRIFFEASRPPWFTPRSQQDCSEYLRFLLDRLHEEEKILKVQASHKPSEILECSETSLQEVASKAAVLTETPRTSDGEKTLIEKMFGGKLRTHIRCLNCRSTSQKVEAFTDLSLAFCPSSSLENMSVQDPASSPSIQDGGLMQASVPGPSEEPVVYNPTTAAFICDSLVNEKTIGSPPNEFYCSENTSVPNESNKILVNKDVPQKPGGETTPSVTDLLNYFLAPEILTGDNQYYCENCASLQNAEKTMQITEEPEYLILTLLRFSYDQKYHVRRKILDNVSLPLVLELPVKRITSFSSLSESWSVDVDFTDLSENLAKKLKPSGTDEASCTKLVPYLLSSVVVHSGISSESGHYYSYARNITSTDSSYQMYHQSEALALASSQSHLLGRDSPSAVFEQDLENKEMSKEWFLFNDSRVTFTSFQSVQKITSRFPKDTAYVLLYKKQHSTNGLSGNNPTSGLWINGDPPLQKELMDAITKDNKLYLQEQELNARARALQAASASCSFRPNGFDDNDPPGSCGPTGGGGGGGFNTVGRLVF
Outline: as §1

[4] = target: T3, USP39 (UniProt Q53GS9)
T3 sequence (whole entry): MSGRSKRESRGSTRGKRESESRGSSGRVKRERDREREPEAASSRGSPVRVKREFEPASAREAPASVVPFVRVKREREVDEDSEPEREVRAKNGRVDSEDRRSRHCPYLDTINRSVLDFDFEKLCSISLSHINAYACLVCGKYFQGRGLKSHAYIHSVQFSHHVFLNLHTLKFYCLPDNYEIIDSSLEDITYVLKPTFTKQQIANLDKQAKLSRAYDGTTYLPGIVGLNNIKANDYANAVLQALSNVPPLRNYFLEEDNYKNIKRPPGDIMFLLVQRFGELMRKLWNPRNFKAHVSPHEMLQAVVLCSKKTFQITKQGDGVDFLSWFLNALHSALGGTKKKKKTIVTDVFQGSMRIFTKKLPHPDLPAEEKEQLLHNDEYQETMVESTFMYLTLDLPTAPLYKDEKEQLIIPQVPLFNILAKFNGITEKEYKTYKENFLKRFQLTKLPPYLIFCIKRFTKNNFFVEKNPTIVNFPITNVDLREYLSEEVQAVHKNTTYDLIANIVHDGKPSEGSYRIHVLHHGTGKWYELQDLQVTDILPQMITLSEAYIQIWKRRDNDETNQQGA
Outline: as §1

[5] = target: T4, USP4 (UniProt Q13107)
T4 sequence (whole entry): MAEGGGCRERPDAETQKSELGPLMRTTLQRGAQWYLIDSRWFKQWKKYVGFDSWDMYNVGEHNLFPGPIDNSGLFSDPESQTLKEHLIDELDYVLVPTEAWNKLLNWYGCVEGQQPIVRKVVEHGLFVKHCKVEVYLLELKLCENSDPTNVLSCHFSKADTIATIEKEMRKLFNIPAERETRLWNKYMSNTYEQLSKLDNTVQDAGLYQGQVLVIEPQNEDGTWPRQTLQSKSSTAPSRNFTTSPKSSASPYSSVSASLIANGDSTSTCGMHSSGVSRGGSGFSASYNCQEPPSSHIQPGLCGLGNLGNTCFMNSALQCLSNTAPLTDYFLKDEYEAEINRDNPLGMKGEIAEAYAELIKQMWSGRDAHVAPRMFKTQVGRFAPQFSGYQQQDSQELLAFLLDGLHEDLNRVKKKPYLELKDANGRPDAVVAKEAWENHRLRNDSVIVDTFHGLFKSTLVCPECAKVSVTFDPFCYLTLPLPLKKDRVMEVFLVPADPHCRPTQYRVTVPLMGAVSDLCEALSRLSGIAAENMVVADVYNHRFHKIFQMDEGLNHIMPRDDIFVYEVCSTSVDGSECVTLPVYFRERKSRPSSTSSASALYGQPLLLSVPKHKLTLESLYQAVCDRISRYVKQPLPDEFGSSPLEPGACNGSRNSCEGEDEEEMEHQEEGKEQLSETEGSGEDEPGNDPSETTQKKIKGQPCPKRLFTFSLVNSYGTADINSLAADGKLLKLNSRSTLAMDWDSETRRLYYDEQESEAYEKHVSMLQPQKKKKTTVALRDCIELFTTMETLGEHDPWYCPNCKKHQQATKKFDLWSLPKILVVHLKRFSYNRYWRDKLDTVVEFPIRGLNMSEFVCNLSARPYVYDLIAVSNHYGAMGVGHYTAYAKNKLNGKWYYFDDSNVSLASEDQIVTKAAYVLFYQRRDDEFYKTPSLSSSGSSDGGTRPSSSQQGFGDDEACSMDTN
Outline: as §1

Measured: log2 ratio of Biotin-Ahx-Ub-VS probe labelling

CN1c2ccccc2C(NC(=O)CCl)CS1(=O)=O (stereo not given)
inactive: [1] -0.111 | [2] -0.287 | [3] -0.071 | [4] 0.00949 | [5] 0.0683
